{"source": "PubChem BioAssay AID588511", "about": "(Johns Hopkins Ion Channel Center, 2011)", "note": "About 3,600 (1.2%) of roughly 310,000 compounds were called active. This is one part of a sample in which actives are shown more often than they occur.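 Rule for the calls: active = ratio plate-corrected score three or more library SD toward inhibition, starting fluorescence score within five deviations; inactive = the rest.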", "data": [{"target": "Anoctamin-1 (Mus musculus) (UniProt Q8BHY3)", "sequence (Q8BHY3 whole entry, looked up)": "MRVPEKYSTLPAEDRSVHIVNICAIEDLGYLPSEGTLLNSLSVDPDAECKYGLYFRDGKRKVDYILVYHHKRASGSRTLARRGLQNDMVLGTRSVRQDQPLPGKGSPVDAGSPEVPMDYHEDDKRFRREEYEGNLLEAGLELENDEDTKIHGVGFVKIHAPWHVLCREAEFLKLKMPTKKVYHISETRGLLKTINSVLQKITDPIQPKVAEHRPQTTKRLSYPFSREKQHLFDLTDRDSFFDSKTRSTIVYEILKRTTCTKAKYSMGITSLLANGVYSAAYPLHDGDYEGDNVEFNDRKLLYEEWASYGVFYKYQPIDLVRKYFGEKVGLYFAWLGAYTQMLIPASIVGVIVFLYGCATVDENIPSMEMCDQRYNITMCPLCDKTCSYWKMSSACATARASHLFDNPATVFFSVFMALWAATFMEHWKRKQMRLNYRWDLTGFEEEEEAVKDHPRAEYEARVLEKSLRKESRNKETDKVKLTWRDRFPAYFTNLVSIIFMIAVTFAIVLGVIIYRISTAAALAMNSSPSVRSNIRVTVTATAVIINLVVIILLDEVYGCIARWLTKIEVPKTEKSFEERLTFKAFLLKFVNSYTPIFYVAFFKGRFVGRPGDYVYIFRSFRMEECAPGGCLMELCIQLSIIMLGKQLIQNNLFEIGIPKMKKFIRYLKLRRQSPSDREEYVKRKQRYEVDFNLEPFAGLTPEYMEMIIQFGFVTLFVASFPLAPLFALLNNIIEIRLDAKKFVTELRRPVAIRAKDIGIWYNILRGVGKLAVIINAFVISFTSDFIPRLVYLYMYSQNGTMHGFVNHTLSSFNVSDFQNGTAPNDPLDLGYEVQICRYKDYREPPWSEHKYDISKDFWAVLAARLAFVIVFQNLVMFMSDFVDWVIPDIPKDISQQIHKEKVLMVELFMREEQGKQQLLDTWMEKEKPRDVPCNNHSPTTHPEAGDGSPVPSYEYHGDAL", "assay": "blockers of mouse ANO1 Ca-activated Cl channel – cell-based, HTS, primary screen (AID 588511);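 for normalized B-score (activity score, 25-100; higher = stronger inhibition): score derived from kinetic fluorescence span divided by baseline fluorescence per well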", "details": "HEK293 TMEM16A/YFP iodide influx fluorescence, ionomycin; at 10 µM", "values": [{"molecule": "O=C(CSc1nnc(-c2cccs2)n1Cc1ccccc1)N1CCc2ccccc2C1", "normalized B-score (activity score, 25-100; higher = stronger inhibition)": "inactive"}, {"molecule": "Cc1ccc(-c2c[n+](=O)c3c(n2[O-])CCC3)cc1", "normalized B-score (activity score, 25-100; higher = stronger inhibition)": "inactive"}, {"molecule": "CC(=O)Nc1c2c(nn1-c1ccc(C)cc1C)CS(=O)C2", "note": "(configuration not stated)", "normalized B-score (activity score, 25-100; higher = stronger inhibition)": "inactive"}, {"molecule": "Cc1ccccc1Cn1c(=O)[nH]c2ccccc21", "normalized B-score (activity score, 25-100; higher = stronger inhibition)": "inactive"}, {"molecule": "COC(C[C@@H]1O[C@@H]1C(=O)[C@H](C)OCc1ccccc1)OC", "normalized B-score (activity score, 25-100; higher = stronger inhibition)": "inactive"}, {"molecule": "COc1cccc(OC)c1C(=O)N1CCN(Cc2cccnc2)CC1", "normalized B-score (activity score, 25-100; higher = stronger inhibition)": "inactive"}, {"molecule": "CCOC(=O)C1CCN(Cc2nnc(-c3cccc(Br)c3)o2)CC1", "normalized B-score (activity score, 25-100; higher = stronger inhibition)": "inactive"}, {"molecule": "Cc1cc(C(=O)NC2CCCc3c2cnn3-c2cccc(C)c2C)c(C)o1", "note": "(configuration not stated)", "normalized B-score (activity score, 25-100; higher = stronger inhibition)": "inactive"}, {"molecule": "S=C(NCc1ccco1)Nc1ccc2c(c1)OCCO2", "normalized B-score (activity score, 25-100; higher = stronger inhibition)": "inactive"}, {"molecule": "CCCOc1ccc(-c2nc(N)n[nH]2)cc1", "normalized B-score (activity score, 25-100; higher = stronger inhibition)": "inactive"}, {"molecule": "Cc1c(C(=O)NC(=S)NCc2cccnc2)oc2ccccc12", "normalized B-score (activity score, 25-100; higher = stronger inhibition)": "inactive"}, {"molecule": "O=C(c1cc(COc2ccc(F)c(F)c2)on1)N1CCOCC1", "normalized B-score (activity score, 25-100; higher = stronger inhibition)": "inactive"}, {"molecule": "COc1cc(C(C(=O)NC2CCCC2)N(C(=O)c2ccco2)c2ccccc2C(C)=O)cc(OC)c1OC", "note": "(configuration not stated)", "normalized B-score (activity score, 25-100; higher = stronger inhibition)": "inactive"}, {"molecule": "O=C(CCN1C(=O)c2ccccc2C1=O)C1=NN[C@@H]2C(=O)N(c3ccc(F)cc3)C(=O)[C@H]12", "normalized B-score (activity score, 25-100; higher = stronger inhibition)": "inactive"}, {"molecule": "Cc1c(C)c2c(OCC(=O)N[C@@H](C(=O)O)c3ccccc3)cc3c(c2oc1=O)CCC(C)(C)O3", "normalized B-score (activity score, 25-100; higher = stronger inhibition)": "100 (active)"}, {"molecule": "CCOC(=O)NC(=O)/C(C#N)=C\\c1ccccc1", "normalized B-score (activity score, 25-100; higher = stronger inhibition)": "inactive"}, {"molecule": "COCCN(C(=O)CCC(=O)Nc1nccs1)C(C(=O)NCCC(C)C)c1ccc(F)cc1", "note": "(configuration not stated)", "normalized B-score (activity score, 25-100; higher = stronger inhibition)": "inactive"}, {"molecule": "Cc1cccc(N(Cc2ccccc2)C(=O)c2cc(S(=O)(=O)N3CCOCC3)ccc2F)c1", "normalized B-score (activity score, 25-100; higher = stronger inhibition)": "inactive"}, {"molecule": "COc1ccc(CCNC(=S)N2CCN(S(=O)(=O)c3ccc(Cl)cc3)CC2)cc1", "normalized B-score (activity score, 25-100; higher = stronger inhibition)": "inactive"}, {"molecule": "CCOC(=O)c1cc2cc(-c3c(C(=O)OCC)oc4cc(O)cc(O)c4c3=O)ccc2o1", "normalized B-score (activity score, 25-100; higher = stronger inhibition)": "100 (active)"}, {"molecule": "C=CCSc1nsc(NC(=O)Nc2cccc(C(C)=O)c2)n1", "normalized B-score (activity score, 25-100; higher = stronger inhibition)": "100 (active)"}, {"molecule": "COc1ccc(CNC(=O)C(=O)N2CCC3(CC2)OCCN3S(=O)(=O)c2ccc(C)cc2)cc1", "normalized B-score (activity score, 25-100; higher = stronger inhibition)": "inactive"}, {"molecule": "Cc1ccc(OCc2cc(C(=O)N(C)CCc3ccccc3)no2)cc1C", "normalized B-score (activity score, 25-100; higher = stronger inhibition)": "inactive"}, {"molecule": "Cc1cccc(N=C2SC(C)CN2C(=O)CN2C(=O)NC3(CCCC3)C2=O)c1", "note": "(configuration not stated)", "normalized B-score (activity score, 25-100; higher = stronger inhibition)": "inactive"}, {"molecule": "CCOC(=O)N1CCC(=NNC(N)=O)CC1", "normalized B-score (activity score, 25-100; higher = stronger inhibition)": "inactive"}, {"molecule": "CCc1ccccc1NC(=O)CSc1nnc(CCNC(=O)OC(C)(C)C)o1", "normalized B-score (activity score, 25-100; higher = stronger inhibition)": "inactive"}, {"molecule": "O=C(Cc1ccccn1)c1ccc(O)cc1O", "normalized B-score (activity score, 25-100; higher = stronger inhibition)": "inactive"}, {"molecule": "COc1ccc(-n2c(C)cc(C(=O)COC(=O)c3cc(OC)c(OC)cc3NC(=O)c3cccs3)c2C)cc1", "normalized B-score (activity score, 25-100; higher = stronger inhibition)": "inactive"}, {"molecule": "CC(C(=O)NC1CCS(=O)(=O)C1)N1C(=O)/C(=C/c2ccc(Cl)cc2)SC1=S", "note": "(configuration not stated)", "normalized B-score (activity score, 25-100; higher = stronger inhibition)": "inactive"}, {"molecule": "COc1ccc2[nH]cc(/C=C(/C#N)S(=O)(=O)c3ccccc3)c2c1", "normalized B-score (activity score, 25-100; higher = stronger inhibition)": "100 (active)"}, {"molecule": "Cn1ccnc1-c1nnn(-c2ccc(F)cc2)n1", "normalized B-score (activity score, 25-100; higher = stronger inhibition)": "inactive"}, {"molecule": "COC(=O)c1c(C)c(C)nc(N)c1C#N", "normalized B-score (activity score, 25-100; higher = stronger inhibition)": "inactive"}, {"molecule": "CCCCCCCCCCCCN1C(=O)CSC1c1cccnc1", "note": "(configuration not stated)", "normalized B-score (activity score, 25-100; higher = stronger inhibition)": "25 (active)"}, {"molecule": "COc1ccccc1CNC(=O)Cn1c(=O)oc2cc(Cl)ccc21", "normalized B-score (activity score, 25-100; higher = stronger inhibition)": "inactive"}, {"molecule": "Cc1cc([N+](=O)[O-])ccc1NC1CCCC1", "normalized B-score (activity score, 25-100; higher = stronger inhibition)": "inactive"}, {"molecule": "CCOC(=O)C1=C(CN2CCCCCC2)NC(=O)NC1c1cccc([N+](=O)[O-])c1", "note": "(configuration not stated)", "normalized B-score (activity score, 25-100; higher = stronger inhibition)": "inactive"}, {"molecule": "O=C(CSC(=S)N1CCCCC1)c1c(F)cccc1F", "normalized B-score (activity score, 25-100; higher = stronger inhibition)": "inactive"}, {"molecule": "Cc1cn(C2OC[C@@H](O)[C@@H]2CO)c(=O)[nH]c1=O", "note": "(some centres not stated)", "normalized B-score (activity score, 25-100; higher = stronger inhibition)": "inactive"}, {"molecule": "S=C(Nc1ccc(Br)cc1)NC1CCN(Cc2ccccc2)CC1", "normalized B-score (activity score, 25-100; higher = stronger inhibition)": "25 (active)"}, {"molecule": "CCOC(=O)N1CC=C2C(C#N)=C(N)C(C#N)(C#N)[C@H](c3cccs3)[C@H]2C1", "normalized B-score (activity score, 25-100; higher = stronger inhibition)": "25 (active)"}, {"molecule": "O=C(/C=C/Nc1ccc(S(=O)(=O)Nc2cnc3ccccc3n2)cc1)c1cccnc1", "normalized B-score (activity score, 25-100; higher = stronger inhibition)": "inactive"}, {"molecule": "COc1cccc(OC)c1C(=O)Nc1sc2c(c1C(N)=O)CCCC2", "normalized B-score (activity score, 25-100; higher = stronger inhibition)": "inactive"}, {"molecule": "CC(C)c1ccc2c(c1)c(SC(C)(C)C)c(CC(C)(C)C(=O)O)n2Cc1ccc(Cl)cc1", "normalized B-score (activity score, 25-100; higher = stronger inhibition)": "100 (active)"}, {"molecule": "Cc1ccc(CNC(=O)C2CCCN2S(=O)(=O)c2ccc3c(c2)C(C)(C)C(=O)N3C)cc1", "note": "(configuration not stated)", "normalized B-score (activity score, 25-100; higher = stronger inhibition)": "inactive"}, {"molecule": "O=S(=O)(ON(c1ccccc1)S(=O)(=O)c1ccccc1)c1ccccc1", "normalized B-score (activity score, 25-100; higher = stronger inhibition)": "inactive"}, {"molecule": "C=C(C)C(=O)Nc1cccc(C(C)=O)c1", "normalized B-score (activity score, 25-100; higher = stronger inhibition)": "inactive"}, {"molecule": "COC(=O)[C@@H]1CC(O)CN1C(=O)C12CC3CC(CC(C3)C1)C2", "note": "(some centres not stated)", "normalized B-score (activity score, 25-100; higher = stronger inhibition)": "inactive"}, {"molecule": "CC(C)(C)C(=O)/C(C#N)=C/c1ccc(O)cc1", "normalized B-score (activity score, 25-100; higher = stronger inhibition)": "25 (active)"}, {"molecule": "CCn1c(SCc2cccc(C(=O)O)c2)nnc1-c1ccc(Cl)cc1", "normalized B-score (activity score, 25-100; higher = stronger inhibition)": "inactive"}, {"molecule": "Cn1c2c(c(=O)n(C)c1=O)C(c1cccc([N+](=O)[O-])c1)Nc1ccccc1O2", "note": "(configuration not stated)", "normalized B-score (activity score, 25-100; higher = stronger inhibition)": "inactive"}, {"molecule": "CCCCCC(O)c1cccc(OCc2ccc3ccccc3n2)c1", "note": "(configuration not stated)", "normalized B-score (activity score, 25-100; higher = stronger inhibition)": "100 (active)"}, {"molecule": "C=CCOc1ccc(/C=C/C(=O)OC(C)C(=O)Nc2ccc(NC(C)=O)cc2)cc1", "note": "(configuration not stated)", "normalized B-score (activity score, 25-100; higher = stronger inhibition)": "inactive"}, {"molecule": "CN(Cc1cccnc1)C(=O)c1cc(COc2ccc3ncccc3c2)on1", "normalized B-score (activity score, 25-100; higher = stronger inhibition)": "100 (active)"}, {"molecule": "CCCCN1C(N)=NC[C@@H]1Cc1ccccc1", "normalized B-score (activity score, 25-100; higher = stronger inhibition)": "inactive"}, {"molecule": "O=C(NCc1ccccn1)C1CCN(S(=O)(=O)c2ccc(Br)cc2)CC1", "normalized B-score (activity score, 25-100; higher = stronger inhibition)": "inactive"}, {"molecule": "CC1(C)CC(=O)C=C(N2CCCC2)C1", "normalized B-score (activity score, 25-100; higher = stronger inhibition)": "inactive"}, {"molecule": "O=C(CC1SCCNC1=O)Nc1ccc(Cl)c(Cl)c1", "note": "(configuration not stated)", "normalized B-score (activity score, 25-100; higher = stronger inhibition)": "inactive"}, {"molecule": "O=C(Nc1ccccc1C(=O)NCC1CCCO1)c1ccccc1F", "note": "(configuration not stated)", "normalized B-score (activity score, 25-100; higher = stronger inhibition)": "inactive"}, {"molecule": "CN(C)c1ccc(/C=C2\\NC(=S)N(Cc3ccccc3)C2=O)cc1", "normalized B-score (activity score, 25-100; higher = stronger inhibition)": "inactive"}, {"molecule": "COc1ccc(Nc2ncnc3sc(-c4ccccc4)cc23)c(OC)c1", "normalized B-score (activity score, 25-100; higher = stronger inhibition)": "inactive"}, {"molecule": "Cc1cc(C)cc(NS(=O)(=O)c2ccc(Oc3ncc(C(F)(F)F)cc3Cl)cc2)c1", "normalized B-score (activity score, 25-100; higher = stronger inhibition)": "25 (active)"}, {"molecule": "COc1ccc(CN2CCNC(=O)C2CC(=O)N(C)Cc2ccccn2)cc1OC", "note": "(configuration not stated)", "normalized B-score (activity score, 25-100; higher = stronger inhibition)": "inactive"}, {"molecule": "O=S(=O)(Nc1ccccc1Br)c1cccs1", "normalized B-score (activity score, 25-100; higher = stronger inhibition)": "inactive"}, {"molecule": "COc1ccc(N2C(=O)C(CC(=O)Nc3ccc(F)cc3)N(CCc3cccs3)C2=O)cc1", "note": "(configuration not stated)", "normalized B-score (activity score, 25-100; higher = stronger inhibition)": "inactive"}, {"molecule": "Cc1cc(C)cc(NC(=O)Cn2cnc3c(nnn3Cc3ccc(F)cc3)c2=O)c1", "normalized B-score (activity score, 25-100; higher = stronger inhibition)": "inactive"}, {"molecule": "O=C(NNS(=O)(=O)c1ccccc1C(F)(F)F)c1cc2ncc(C(F)(F)F)cc2s1", "normalized B-score (activity score, 25-100; higher = stronger inhibition)": "inactive"}, {"molecule": "O=C1c2ccccc2C(Nc2ccc3c(c2)OCCO3)N1Cc1ccco1", "note": "(configuration not stated)", "normalized B-score (activity score, 25-100; higher = stronger inhibition)": "100 (active)"}]}]}
